# Source: the supplement of paper PMC10105736
# Unmarked numbers belong to inactive results.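 How the source made its calls: active = MAPPIT score above the 99th percentile of random reference set scores in the same batch; inactive = at or below it.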
# Legend:
# Assay in all cases: MAPPIT interaction score (arbitrary units); higher = stronger binary interaction signal, active = hit call of the paper
# [1] = biological target: CG10483; details: MAPPIT configuration: N-N; pair source set: DPIM
# [2] = biological target: CG4847; details: MAPPIT configuration: N-N; pair source set: DPIM
# [3] = biological target: twin; details: MAPPIT configuration: N-N; pair source set: DPIM
# [4] = biological target: CG10616; details: MAPPIT configuration: N-N; pair source set: Finley_Y2H
# [5] = biological target: CG10841; details: MAPPIT configuration: N-N; pair source set: screen_2
# [6] = biological target: CG10510; details: MAPPIT configuration: N-N; pair source set: Finley_Y2H
# [7] = biological target: CG31111; details: MAPPIT configuration: N-N; pair source set: DPIM
# [8] = biological target: CkIIbeta
# [9] = biological target: Pkc98E; details: MAPPIT configuration: N-N; pair source set: Finley_Y2H
# [10] = biological target: CG11149; details: pair source set: RRS
# [11] = biological target: CG14323; details: MAPPIT configuration: N-N; pair source set: RRS
# [12] = biological target: CG34268; details: MAPPIT configuration: N-N; pair source set: RRS
# [13] = biological target: CG10874; details: MAPPIT configuration: N-N; pair source set: Lit-BS-16
# [14] = biological target: RpL38; details: MAPPIT configuration: N-N; pair source set: Curagen_high_conf
# [15] = biological target: bond; details: MAPPIT configuration: N-N; pair source set: Curagen_low_conf
# [16] = biological target: CG10918; details: MAPPIT configuration: N-N; pair source set: Finley_Y2H
# 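Further: HEK293T cells with Epo stimulation, STAT-responsive firefly luciferase reporter, fold induction versus unstimulated cells divided by the larger fold induction of two negative controls lacking either bait or prey.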
binder,measurement,setting,value
CG1785 (protein) MTAVEPATKKKRISKKNKSAWRKTDIQDVEQFLEDQRQEERVGTFADKQDEDLFVVDSSLPKTKATVLSVKQKRKLNAKKPMRSYQALENTSKVQDPIAKRNHVRQKKNGRNIELEVCNPTKPRHRQANSDRAQYYVKLEQRLADKKNKKLDVEKDIWQEVDFRDEIPGLKDEKGWISRELALHTAGNIGKKVVKTHASLHHKTTKAKKFELPHPGMSYNPAPEDHQALIDQVVEREEGIIKKEQHLKRVTTSMFSKVTPEERDRRRLNEMSQGMDEEEGSELDEDVQTNGKKKEDDDEKPYHTINAPVENKKKSKQARRNELKQKELARQTELKRKLKQQTADLIRIKSIRHELDDEEEDLNDLKKRRKQRAEKAKFEPKRLGRHKFEEPDLDVNLPEDIAGNLRNVKTESSLLKDRFHTLQRNNMLPTTKLVSRKKSKVKRFERNSHKEPGVSYNDLKERRRAAAAAAKATANIKI,MAPPIT interaction score,[1],0.068
same,MAPPIT interaction score,[2],0.0294
same,MAPPIT interaction score,[3],-0.15
wbl (protein) MMHILVTLLLVAIHSIPTTWAVTCTGCVDLDELSFEKTVERFPYSVVKFDIAYPYGEKHEAFTAFSKSAHKATKDLLIATVGVKDYGELENKALGDRYKVDDKNFPSIFLFKGNADEYVQLPSHVDVTLDNLKAFVSANTPLYIGRDGCIKEFNEVLKNYANIPDAEQLKLIEKLQAKQEQLTDPEQQQNARAYLIYMRKIHEVGYDFLEEETKRLLRLKAGKVTEAKKEELLRKLNILEVFRVHKVTKTAPEKEEL,MAPPIT interaction score,[4],-0.151
mxt (protein) MAHTHLGRAVKNIEAPRPLKTQSRSSLKNSYLVIEELIQLIDNVTVGLQSCNTTPESITLLLHNLRVHGPQLEAVSKDTLDRAFVVFRNASQDERLNITTRLKLLELIELRAKSWDNDDTIAYYKSKQQISNVELPSEYQYDAGVQPGAFSTSPTFGVSGGVGGVNDGAAAAAAAVFNAASAAAAAQAAAIAAVGTSNQQHMLLPPGEVIRNSGKFPKPTKIPGKTYCKDEVVIRNADSGKVMGIKGRRVHMIEELSETIISFQRVNPGAKERLVQITGPAEDKINYAKQLMEDTIRRNASPVRLEPAPAVGGSCSSLNSSNSDDAIVQPRTPTGSSLANRLSFNSAQNFMTATAAAQQISQQMHHQTHHLQHQQQQQVAAVAAAAAAAAHAQATAAAGKVLRPNQQLLMHSYSTNDASVGEYKFTVNVGQHLIKITGDCCELVRVAKLVLDDYFSSSEFLASIEAGAAFDGTSLVTTPSTPLPGAGPPQFWLPGTDSGIGLNCVVSSSANNNGEGDDEVFAEPSNGGSSTSNQNGLARSRRSHFSRKESTPETKGAREKGDLDDLAGTNSLKSNASRVSYDIEHLLYYSMSPHSWTLPTDWQKMQETAPSILRNKDLQDESQRFDGDKYLASIKTAAKRDIVAADEVETLDE,MAPPIT interaction score,[5],0.671
CkIIalpha (protein) MTLPSAARVYTDVNAHKPDEYWDYENYVVDWGNQDDYQLVRKLGRGKYSEVFEAINITTTEKCVVKILKPVKKKKIKREIKILENLRGGTNIITLLAVVKDPVSRTPALIFEHVNNTDFKQLYQTLTDYEIRYYLFELLKALDYCHSMGIMHRDVKPHNVMIDHENRKLRLIDWGLAEFYHPGQEYNVRVASRYFKGPELLVDYQMYDYSLDMWSLGCMLASMIFRKEPFFHGHDNYDQLVRIAKVLGTEELYAYLDKYNIDLDPRFHDILQRHSRKRWERFVHSDNQHLVSPEALDFLDKLLRYDHVDRLTAREAMAHPYFLPIVNGQMNPNNQQ,MAPPIT interaction score,[6],0.0158
same,MAPPIT interaction score,[7],0.429
same,MAPPIT interaction score,"[8]; MAPPIT configuration: N-C, pair source set: Lit-BM-16",3.22
same,MAPPIT interaction score,"[8]; MAPPIT configuration: N-N, pair source set: Lit-BM-16",4.3 (active)
same,MAPPIT interaction score,"[8]; MAPPIT configuration: N-N, pair source set: screen_1",4.3 (active)
same,MAPPIT interaction score,[9],0.257
wuho (protein) MCTTISFAEPEIVLGHGRRVLFVNPDDLQIFKEIELPPDLGLKGHTSQSQESCTAAAAASTATAASGQAPGGKEQQLANQPEEGGTSASASGLGCATSTSVQNVAYSPDGQLLAVTTSGKQKALLLYRSRPENARLLSARPLARASSALRFCSDSSSILVTDKTGDCYQYDCVEVEAPPRLLLGHLSVVYDILWSEDQQHIITCDRDDKIRVTNYPATFDIHSYCLGHREFVSGLALLTEQHIASASGDKTLRVWNYIQGKELLQHELPAPAVRLLVRQLEPEKVFQAAVLFYEHVDALGLYRLERSSDDTWSVTATQLVCAEAGSWSISNFTLTSDRIYITGAENERLSLRVYDIATGQPASSGVPEGWLKMVLDGLGANEEGAPPFIPEDLSVWFKKRFDNVSDYLERKKRRIEEQQQQKCG,MAPPIT interaction score,[10]; MAPPIT configuration: N-C,0.206
same,MAPPIT interaction score,[10]; MAPPIT configuration: N-N,-0.175
same,MAPPIT interaction score,[11],0.00913
same,MAPPIT interaction score,[12],0.0545
gus (protein) MGQKISGGVKTVSRNDSQSTFKPIIPRELQADFVKPARIDILLDMPPASRDLQLKHSWNSEDRSLNIFVKEDDKLTFHRHPVAQSTDCIRGKVGLTKGLHIWEIYWPTRQRGTHAVVGVCTADAPLHSVGYQSLVGSTEQSWGWDLGRNKLYHDSKNCAGVTYPAILKNDEAFLVPDKFLVALDMDEGTLSFIVDQQYLGIAFRGLRGKKLYPIVSAVWGHCEITMRYIGGLDPEPLPLMDLCRRTIRQKIGRTNLEEHIQQLQLPLSMKTYLLYKNRR,MAPPIT interaction score,[13],0.809
same,MAPPIT interaction score,[14],0.363
same,MAPPIT interaction score,[15],0.0719
Fer2LCH (protein) MKFFVALALFACLGSLALAKDDEYCQNTVITACSTSAFSANSICNARFAGIDHIEPEIQSYINANLAKSYDYLLLATHFNSYQKNRPGFQKLYQGLSDRSFEDSIALIKQVTRRGGIVDFNTRHESSGSVSTKRGTLEVDELHSLALALDTEKQLATGATHVHSRATHATDAERDPELAHYFEENFLGKQAESVRKLSGYANDLAKLMKVPDPSLSVYLFDEYLQKQ,MAPPIT interaction score,[16],0.0432
